According to PubChem BioAssay (NCI):
The panel holds about 83,000 compounds, 20% with a hit somewhere; the sample as a whole holds those more often.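 In brief: 96-well plates, 48 h treatment, single concentration, percent growth endpoint.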 Activity calls are given as the source filed them. The calls were made as follows: active = growth percent below 10; inactive = the rest.

Experiments:
Test in all cases: NCI-60 one-dose screen, 48 h (100 = growth as untreated, 0 = no growth, -100 = all killed)
Settings in all cases: 10 µM unless noted
[1] = system: NCI-H23 lung
[2] = system: NCI-H226 lung
[3] = system: NCI-H322M lung
[4] = system: HOP-62 NSCLC
[5] = system: NCI-H460 lung
[6] = system: HOP-92 NSCLC
[7] = system: NCI-H522 lung
[8] = system: A549/ATCC NSCLC
[9] = system: 786-0 renal
[10] = system: COLO 205 colon
[11] = system: DU-145 prostate
[12] = system: K-562 leukemia
[13] = system: MALME-3M melanoma
[14] = system: MDA-MB-231 breast
[15] = system: RXF 393 renal
[16] = system: SF-268 CNS
[17] = system: SF-295 CNS
[18] = system: SF-539 CNS
[19] = system: UACC-257 melanoma
[20] = system: M14 melanoma

Measured: growth

COc1cc(/C=C/C(=O)c2cnn(-c3cc(=O)[nH]c4ccc(Cl)cc34)c2C)cc(OC)c1OC
active: [1] -55.9% | [2] -24.2% | [3] 7.2% | [4] -68.3% | [5] -39.1% | [6] -11.9% | [7] -62.9% | [8] -17.1% | [9] -43.9% | [10] -67.7% | [11] -72.8% | [12] -12.4% | [13] -20.4% | [14] -5.1% | [15] -84.1% | [16] -23.8% | [17] -71.5% | [18] -69.3% | [19] -33.8% | [20] -49%

COc1ccc(/C=C/c2nc3ccccc3c(=O)n2CC(=O)Nc2ccccc2)cc1
active: [2] -26.4% | [4] 2.16% | [6] -0.34% | [9] -42.6% | [14] -19.5% | [15] -54.7%
inactive: [1] 42.6% | [3] 46.8% | [5] 37% | [7] 89.2% | [8] 27.5% | [10] 71% | [11] 78% | [12] 84.5% | [13] 61.1% | [16] 54.5% | [17] 12.5% | [18] 32.4% | [19] 93.5% | [20] 46.4%

O=C(O)CC1S/C(=N/N=C/c2nc3ccccc3s2)NC1=O (stereo not given)
inactive: [1] 96.2% | [2] 101% | [3] 106% | [4] 108% | [5] 94.7% | [6] 136% | [7] 104% | [8] 96% | [9] 80.9% | [10] 135% | [11] 95.8% | [12] 94.1% | [13] 107% | [14] 102% | [15] 134% | [16] 85.5% | [17] 104% | [18] 98.1% | [19] 105% | [20] 90.4%

O=C(N=Nc1c(O)[nH]c2ccc(Cl)cc12)c1ccc2nc(-c3ccc(Cl)cc3)[nH]c2c1
active: [1] -71.5% | [4] -37.9% | [6] -0.983% | [7] -26.9% | [9] -72.6% | [10] -17.6% | [11] 5.09% | [12] 8.93% | [13] -1.72% | [14] -79.9% | [15] -27.7% | [16] 0.662% | [17] -12.5% | [18] -93.6% | [20] -6.49%
inactive: [2] 51.1% | [3] 31.4% | [5] 11.8% | [8] 41.5% | [19] 57.8%

C=CC(=O)N1CCN(c2ccc3nc4c(nc3c2C(F)(F)F)C(=O)c2ncccc2C4=O)CC1
inactive: [2] 63.8% | [3] 10.2% | [4] 39.9% | [9] 22% | [11] 23.6% | [15] 44.1% | [16] 21.3% | [17] 28.8%
active: [1] -61.5% | [5] -34.3% | [6] -3.31% | [7] -8.31% | [8] 2.38% | [10] -22.8% | [12] 3.62% | [13] -97.9% | [14] -13.6% | [18] -32.9% | [19] -82.7% | [20] -59.9%

Cc1ccc(C2CC(c3ccc(NC(=O)Nc4ccccc4)cc3)=NN2c2ccc(S(C)(=O)=O)cc2)cc1 (stereo not given)
inactive: [12] 13.1% | [19] 34.3%
active: [1] -69.1% | [2] -39.2% | [3] 6.06% | [4] -39.8% | [5] -5.89% | [6] -50.4% | [7] -23.7% | [8] 4.89% | [9] -31.6% | [10] -43.4% | [11] 3.25% | [13] -25.1% | [14] -70.1% | [15] -78.9% | [16] 9.34% | [17] -20.3% | [18] -97% | [20] -44.8%

CCCCCCCCc1cccc(CC(=O)Nc2ccc(C)cc2C(=O)O)c1
inactive: [1] 59.3% [25 µM] | [2] 65.3% [25 µM] | [3] 62.7% [25 µM] | [4] 54.8% [25 µM] | [5] 20.4% [25 µM] | [6] 83.8% [25 µM] | [7] 38.7% [25 µM] | [8] 31.4% [25 µM] | [9] 34.1% [25 µM] | [10] 59.1% [25 µM] | [11] 59.4% [25 µM] | [12] 28.9% [25 µM] | [13] 67.7% [25 µM] | [14] 66.5% [25 µM] | [15] 104% [25 µM] | [16] 61.9% [25 µM] | [17] 35.2% [25 µM] | [18] 37.1% [25 µM] | [19] 71.2% [25 µM] | [20] 62.9% [25 µM]
